Hits are enriched below; roughly 3% of the tested compounds scored in any of these assays.
ALOX12 inh = ALOX12 (human) lipoxygenase inhibition | 580,000 compounds, 1.1% hits | purified 12hLO, xylenol orange hydroperoxide absorbance | Potency, µM (highest dose often 108 µM), actives largely listed as inhibitors | AID 1671190 | P18054; active means well fitted inhibition curve with a large enough effect; inconclusive means small, poorly fitted or top-dose-only effect, or another doubt; inactive means no such curve, though single readings can be large or run the other way
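Purified human 12hLO at 150 nM in 25 mM Hepes, 0.01% Triton X-100, pH 7.0, preincubated 15 min at room temperature with compound. Reaction started with 40 uM arachidonic acid, 30 min at room temperature. Hydroperoxide measured by Fe-xylenol orange, 573/405 nm absorbance ratio.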
BCR signal inh = blocks chronic active B-cell receptor signaling; ABC-DLBCL IkBa-CBG/CBR reporter, luminescence ratio, 4 h; Potency, µM (highest dose often 46.1 µM), actives largely listed as inhibitors; 340,000 compounds, 0.05% hits; active means well fitted inhibition curve with a large enough effect in the signal ratio, with a control signal flat, not every such curve was filed as active; inconclusive means small, poorly fitted or top-dose-only effect, or effect the other way, or a change in a side signal; the % refers to the signal ratio
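TMD8 human ABC-DLBCL cells with doxycycline-inducible IκBα–green luciferase fusion and unfused red luciferase, in 0.5% FBS medium; compounds up to 46 uM, 4 h at 37C. Green/red luminescence ratio, filter-overlap corrected, fitted to concentration-response curves.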
KCNH2 3.1 inh = inhibitors of human KCNH2 3.1 potassium channel isoform; 340,000 compounds, 0.95% hits; activity change, % (tested at about 1.8 µM); U2OS KCNH2 3.1, thallium flux FluxOr; hits give low values;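 active means maximum activity change below -70%; inconclusive means maximum activity change from -70% to -50%; inactive means maximum activity change above -50%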;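 further: thallium influx rate constant from kinetic fluorescence after stimulation buffer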
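Kinetic fluorescence (2 min after stimulation buffer) measures Tl+ influx through KCNH2 3.1 expressed by viral transduction in U2OS cells; the rate constant is normalized against DMSO controls serving as positive and negative references.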
KCNH2 WT inh = blocks the wildtype human KCNH2 potassium channel; U2OS, BacMam KCNH2, thallium flux FluxOr; hits give low values; activity change, % at 1.84 µM; Q12809; 340,000 compounds, 0.37% hits;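 active means maximum activity change below -70%; inconclusive means maximum activity change between -70% and -50%; inactive means maximum activity change above -50%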
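U2OS cells were transduced with wild-type KCNH2 virus (2.03 x 10^8 / mL) for 4 h at room temperature, then cultured overnight at 37 C. Thallium flux was read with FluxOr dye. Rate constants were normalized to DMSO controls.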
LDHA block = blocks human lactate dehydrogenase A; 480,000 compounds, 0.15% hits; activity change, % (values are at about 110 or 230 µM); AID 1347041; P00338; purified LDHA, NADH/diaphorase-resazurin fluorescence; hits give low values; in the data active means activity change below about -30%; inconclusive means mostly about -25% to -30%
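Remaining NADH was detected by diaphorase (0.133 mg/mL) converting 37 µM resazurin to fluorescent resorufin, read at 0 and 20 minutes. The preceding 5-minute room-temperature reaction used 2 nM LDHA, 0.2 mM sodium pyruvate and 0.06 mM NADH at pH 7.4.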
ClpP mod = qHTS Assay for Activators of ClpP; ATP-dependent Clp protease proteolytic subunit (Bacillus subtilis (strain 168)), P80244; Potency, µM (titrated, usually from 57.5 µM); 340,000 compounds, 1.9% hits; purified B. subtilis ClpP, FRET peptide cleavage, 20 min; active means well fitted falling curve with a large enough effect; inconclusive means small, poorly fitted or top-dose-only effect; inactive means no such curve, though single readings can be large or run the other way; further: the source files actives as falling curves though it sought activators and does not explain the sign; nearly all actives have a fitted effect of over 65% in size
Target sequence (P80244 whole entry, looked up): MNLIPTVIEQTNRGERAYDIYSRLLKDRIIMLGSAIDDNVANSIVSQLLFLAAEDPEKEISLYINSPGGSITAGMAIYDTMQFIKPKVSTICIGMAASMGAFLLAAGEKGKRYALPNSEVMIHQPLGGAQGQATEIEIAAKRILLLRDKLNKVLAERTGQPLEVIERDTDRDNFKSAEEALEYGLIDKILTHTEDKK
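Buffer: 100 mM Tris/HCl pH8, 100 mM KCl, 0.05% low protease BSA, 2.5% glycerol, 0.01% Tween-20. ClpP 10 microg/mL final; 20 min RT; delta FRET normalized to ADEP and DMSO controls.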
Numbers stand for hits; ! = not active in a repeat.

Results for Cc1c(C)n(Cc2ccc(F)cc2)c2ccc(C(=O)Nc3ccc(Cl)cc3)cc12 ?
ALOX12 inh: inactive; LDHA block: inactive; ClpP mod: 32µM

Results for CCN1CCN(C(C)C(=O)NC2CCCCC2)CC1 (stereo not given) ?
ALOX12 inh: inconclusive; BCR signal inh: inactive; KCNH2 3.1 inh: inactive; KCNH2 WT inh: inactive; LDHA block: -30.8; ClpP mod: inactive

What do the screens show for `CC(=O)c1c(N2CCN(c3ccc(F)cc3)CC2)nc(=S)n(Cc2ccccc2)c1C`?
ALOX12 inh: inconclusive; BCR signal inh: inactive; KCNH2 3.1 inh: inactive; KCNH2 WT inh: inactive; LDHA block: inactive; ClpP mod: 25.1µM

What do the screens show for `COc1ccc(-n2c(-c3ccccc3F)nc3c(cnn3-c3ccc(C)cc3)c2=O)cc1`?
ALOX12 inh: inactive; LDHA block: inactive; ClpP mod: 25µM

Results for O=C(Cn1cc(C(=O)c2cccs2)c2ccccc21)NC1CCCCC1 ?
ALOX12 inh: inactive; BCR signal inh: inactive; KCNH2 3.1 inh: inactive; KCNH2 WT inh: inactive; LDHA block: inactive; ClpP mod: inactive

What do the screens show for `COc1cccc(-c2cc(=O)n3[nH]c(C(F)(F)F)nc3n2)c1`?
ALOX12 inh: inconclusive; LDHA block: inactive

Results for Cc1ccc(-c2cc(C(=O)Nc3ccc(S(=O)(=O)Nc4onc(C)c4C)cc3)c3ccccc3n2)cc1 ?
ALOX12 inh: 35µM; BCR signal inh: inactive; KCNH2 3.1 inh: inactive; KCNH2 WT inh: inactive; LDHA block: inactive

What do the screens show for `CCn1c(SCC(=O)Nc2ccccc2-c2ccccc2)nnc1-c1ccoc1C`?
ALOX12 inh: inactive; BCR signal inh: inactive; KCNH2 3.1 inh: inactive; KCNH2 WT inh: inactive; LDHA block: inactive; ClpP mod: inactive

What do the screens show for `CC1CCCCN1Cc1c(O)ccc2c(=O)c(-c3ccc(Br)cc3)coc12` (stereo not given)?
ALOX12 inh: inactive; BCR signal inh: inactive; KCNH2 3.1 inh: inactive; KCNH2 WT inh: inactive; LDHA block: inactive; ClpP mod: inactive

How did Cc1ccc2c(c1)c1c3n2CCN(C(=O)C2CC2)C3CCC1 (stereo not given) do in these assays?
ALOX12 inh: inconclusive; BCR signal inh: inconclusive; KCNH2 3.1 inh: inactive; KCNH2 WT inh: inactive; LDHA block: inactive; ClpP mod: inconclusive

Results for Nc1c(C(=O)NC2CCCC2)nnn1-c1ccccc1 ?
ALOX12 inh: inactive; LDHA block: inactive

Results for CCCCCCCNC(=O)C1(CC2CC(c3cccc(Br)c3)=NO2)CCN(C(=O)c2ccccc2)CC1 (stereo not given) ?
ALOX12 inh: inactive; BCR signal inh: inactive; KCNH2 3.1 inh: inconclusive; KCNH2 WT inh: -71; LDHA block: inactive; ClpP mod: inactive

Results for N#CC1=C(N)C2=C(N3CCCCC3)CCCC2C1(C#N)C#N (stereo not given) ?
BCR signal inh: inactive; KCNH2 3.1 inh: inactive; KCNH2 WT inh: inactive; LDHA block: inactive; ClpP mod: inactive

What do the screens show for `c1csc(CNc2nc(-c3ccoc3)nc3ccccc23)c1`?
ALOX12 inh: 10µM

Results for COc1ccc(C(=O)Oc2ccc(C3NC(=O)c4c(sc5c4CCN(C)C5)N3)cc2OC)cc1 (stereo not given) ?
ALOX12 inh: inactive; LDHA block: inactive; ClpP mod: 18µM

What do the screens show for `CCCCN1C(=O)C(O)=C(C(C)=O)C1c1ccc(OC)cc1OC` (stereo not given)?
ALOX12 inh: 8.9µM; BCR signal inh: inactive; KCNH2 3.1 inh: inactive; KCNH2 WT inh: inactive; LDHA block: inactive; ClpP mod: inactive

What do the screens show for `CCCCCC(=O)N1CCN(CCN=CC2=C(O)CC(c3cccs3)CC2=O)CC1` (stereo not given)?
ALOX12 inh: inactive; BCR signal inh: inactive; KCNH2 3.1 inh: inactive; KCNH2 WT inh: inactive; LDHA block: inactive; ClpP mod: 32µM!

How did COc1ccc(C2c3c(n(C)c4ccccc34)C(=O)N2CC(=O)Nc2c(C)cc(C)cc2C)cc1 (stereo not given) do in these assays?
ALOX12 inh: inconclusive; LDHA block: inactive; ClpP mod: inactive

How did Cc1ccc(C(c2sc3nc(-c4ccco4)nn3c2O)N2CCOCC2)cc1 (stereo not given) do in these assays?
ALOX12 inh: 14.1µM; BCR signal inh: inactive; LDHA block: inactive; ClpP mod: inactive

Results for CC(C)(C)Nc1nc(Cl)nc(Nc2ccccc2)n1 ?
ALOX12 inh: inactive; BCR signal inh: inconclusive; KCNH2 3.1 inh: inactive; KCNH2 WT inh: inactive; LDHA block: inactive; ClpP mod: inactive

Results for O=C(Nc1sc2c(c1-c1nc3ccccc3[nH]1)CCCC2)C1CCCC1 ?
ALOX12 inh: inactive; BCR signal inh: inconclusive; KCNH2 3.1 inh: inactive; KCNH2 WT inh: inactive; LDHA block: inactive; ClpP mod: 10µM

What do the screens show for `CCOc1ccccc1C1NC(=O)N(CC(=O)Nc2cccc(C(C)C)c2)C2=C1C(=O)OC2` (stereo not given)?
ALOX12 inh: inactive

What do the screens show for `N#Cc1c(-c2ccccc2)cc(-c2cccs2)nc1SCCS(=O)Cc1ccc(Cl)cc1` (stereo not given)?
ALOX12 inh: inconclusive; LDHA block: inactive

Results for COc1ccc2nc(C)c(C(N)=O)cc2c1 ?
ALOX12 inh: inactive; BCR signal inh: inactive; KCNH2 3.1 inh: inactive; KCNH2 WT inh: inactive; LDHA block: inactive; ClpP mod: inactive

Results for O=C1c2cc(Cl)ccc2-c2c(O)cc(Cl)cc21 ?
ALOX12 inh: 35µM; KCNH2 3.1 inh: inactive; KCNH2 WT inh: inactive; LDHA block: inactive

What do the screens show for `Cc1ccc(N/N=C/C=C/c2ccccc2[N+](=O)[O-])c(C)c1`?
ALOX12 inh: 16µM; LDHA block: inactive

What do the screens show for `COc1ccc(CC(C(=O)Nc2ccc(OC)cc2)c2nn[nH]n2)cc1` (stereo not given)?
ALOX12 inh: 4.5µM; BCR signal inh: inactive; KCNH2 3.1 inh: inactive; KCNH2 WT inh: inactive; LDHA block: inactive; ClpP mod: inactive

Results for O=C(Nc1cccc(-c2cccc(Cl)c2)c1)C1CCN(Cc2ccon2)CC1 ?
ALOX12 inh: inactive; BCR signal inh: inactive; KCNH2 3.1 inh: inactive; KCNH2 WT inh: inactive; LDHA block: inactive; ClpP mod: inactive

Results for CC(=O)C1=C(O)C(=CC=Cc2ccccc2)OC1=O ?
ALOX12 inh: 16µM; KCNH2 3.1 inh: inactive; KCNH2 WT inh: inactive; LDHA block: inactive; ClpP mod: inactive

How did COc1ccc(C2C(C(C)=O)=C(O)C(=O)N2CCO)c(OC)c1 (stereo not given) do in these assays?
ALOX12 inh: inconclusive; BCR signal inh: inactive; KCNH2 3.1 inh: inactive; KCNH2 WT inh: inactive; LDHA block: inactive; ClpP mod: inactive

What do the screens show for `CC(C)C(=O)Nc1ccc(S(=O)(=O)NCCn2nc(-c3ccccc3)ccc2=O)cc1`?
ALOX12 inh: inconclusive; LDHA block: inactive

Screens: PubChem BioAssay, National Center for Advancing Translational Sciences (NCATS)
